# The whole screen tested about 48,000 compounds, of which about 13,000 (27%) showed an effect of 50% or more. The list shows a part of the results.
# Tested on: Wolbachia pipientis
# Test: Anti-Wolbachia Cell-Based Screen
# Assay type: functional
# Parameters: scale not given: in the data most compounds retested in dose-response had high values
# Details: 5 µM
row,Structure (SMILES),Percent Effect
1,CCc1nc(Cn2ccnc2-c2nccn2C)no1,0.7793%
2,Cc1nn(-c2cc(Cl)cc(Cl)c2)c(C)c1CCC(=O)O,123.3%
3,Cc1ccccc1C(=O)NCc1ccc(N2CCNC(=O)C2)c(F)c1,-11.32%
4,CN1CCN(C2CCN(CCOc3ccccc3F)CC2)C1=O,107.7%
5,CC(CO)NCc1csc2c1CCCC2 (stereo not drawn),1.325%
6,CNC(=O)C1CC(=O)N(c2cccc(F)c2)C1 (stereo not drawn),-1.566%
7,Cc1cc(CN(C)C(=O)NCc2ccccn2)no1,9.808%
8,Cn1cc(S(=O)(=O)NCC2CCN(C(=O)c3ccoc3)CC2)cn1,-16.26%
9,COCC(=O)N1CCCn2c(CN3CCOCC3)nnc2C1.O=C(O)C(F)(F)F,114.9%
10,CC(C)Oc1ncc(C(=O)N2CCc3ccc(O)cc3C2)cc1Cl,-26.56%
11,Cn1cc(C2CC(=O)NC23CCN(CC2CC2)CC3)cn1.O=C(O)C(F)(F)F (stereo not drawn),-10.6%
12,Cc1cc(-c2ccc(C(=O)O)cc2)nc(C2CCCN(C(C)C)C2)n1 (stereo not drawn),2.794%
13,CCC(CNC(=O)c1nc(=O)[nH][nH]1)Oc1cccc(F)c1 (stereo not drawn),12.08%
14,Cn1ccnc1CNC(=O)CCc1cccc(F)c1,127.3%
15,Cc1ccc(N2CCC3(CCC(=O)N3)CC2)nn1,-16.01%
16,Cc1cc(C(F)(F)F)nc(CCNC(C)Cn2ccnc2)n1 (stereo not drawn),111.3%
17,CSCCC(=O)N1C[C@@H](C)[C@](O)(C(C)C)C1,109.4%
18,CN(C)C(=O)c1cccc(CNc2ccc(C#N)cn2)c1,29.09%
19,CCOC(=O)NCCC(=O)NCc1ccc(Oc2cccc(F)c2)nc1,3.713%
20,CCN1CCCC1CN(Cc1ccon1)CC1CCN(CCOC)CC1 (stereo not drawn),1.475%
21,Cc1cccc(C2CCCCCN2Cc2cn(C)nc2C)c1 (stereo not drawn),99.27%
22,COCC1c2c(cnn2C)CCN1C(=O)c1cscn1.O=C(O)C(F)(F)F (stereo not drawn),127.3%
23,COc1ccc(F)cc1S(=O)(=O)N1CCN(CCn2ccnc2)CC1,123.5%
24,CCN(Cc1ccccc1)Cc1nc2c(cnn2C)c(=O)[nH]1,106.9%
25,CCS(=O)(=O)N1CCc2nc(N3CCOCC3)nc(N(C)C)c2CC1,-7.887%
26,CN(C)CC1(O)CCN(S(=O)(=O)c2ccc(Cl)cc2)C1 (stereo not drawn),106.4%

row,Structure (SMILES),Percent Effect
1,O=C(c1ccc2c(c1)OCO2)N1CCN(c2cnccn2)CC1,-2.532%
2,CC(C)N(Cc1ccc(C#N)cc1)Cc1nnsc1Cl,-0.2197%
3,OCc1cc2ccccc2nc1NC1CC=CC1,-7.436%
4,COc1ccccc1N1CCC(CNCc2cccc(C#N)c2)C1 (stereo not drawn),-2.203%
5,N#Cc1ccccc1CNC(C(=O)N1CCOCC1)c1ccccc1 (stereo not drawn),-7.429%
6,COc1ccc2c(c1)CCN(CCC(=O)O)CC2,-10.19%
7,Cc1ccccc1-n1cc(-c2ccnc(NC(CO)C(C)C)n2)cn1 (stereo not drawn),-0.3825%
8,CSc1nccc(N2CCN(C)C3(CCC(=O)N(CC4CC4)CC3)C2)n1 (stereo not drawn),-14.1%
9,Cc1nc(CN(Cc2ccccc2)C2CCS(=O)(=O)C2)oc1C (stereo not drawn),1.056%
10,CNc1cnc(CC2COCCN(CCOc3ccccc3)C2)cn1 (stereo not drawn),158.8%
11,Cc1ccsc1-c1cc(C(=O)O)cc(S(=O)(=O)NCc2ccccn2)c1,-12.11%
12,O=C(Cc1ccc2c(c1)CCC2)N1CCCC1Cn1cccn1 (stereo not drawn),137.3%
13,CC(C)c1cc(C2CCCN2Cc2nc(-c3ccco3)no2)no1 (stereo not drawn),-36.51%
14,Cc1nn(C)c(C)c1S(=O)(=O)NCCn1ccc(-c2cccs2)n1,-20.8%
15,COC(=O)CCC(=O)N(C/C=C/c1ccccc1)CCO,-11.86%
16,Cc1cc2cc(C(=O)N3CC[C@H](O)[C@]4(CCCO4)C3)ccc2o1,1.113%
17,CCCOc1cccc(NC(=O)NC2CCc3nc(C)nn3C2)c1 (stereo not drawn),-22.59%
18,COCC(=O)N1CCC(Nc2ccnc3ccc(Cl)cc23)CC1,-6.533%
19,CN(C)Cc1nnc2n1CCN(Cc1cccnc1)C2,-0.7549%
20,Cc1cnn(C2CN(Cc3ccc4c(c3)OCCO4)C2)c1,4.221%
21,CCS(=O)(=O)N1CCCn2cnc(COc3cccnc3)c2C1.O=C(O)C(F)(F)F,90.76%
22,O=C(NCc1nncn1C1CC1)Nc1ccc(OC2CCC2)c(F)c1,8.636%
23,COCCNC(=O)C1CN(Cc2nccs2)Cc2ccnn2C1.O=C(O)C(F)(F)F.O=C(O)C(F)(F)F (stereo not drawn),-2.959%
24,N#Cc1cc(F)ccc1Cn1cncn1,9.511%
25,Cc1nnc(N2CCCC(C(=O)c3cccc(Cl)c3)C2)o1 (stereo not drawn),-20.06%
26,COc1cccc(C(=O)NCC(O)c2cccs2)c1 (stereo not drawn),-0.6339%

row,Structure (SMILES),Percent Effect
1,COc1ccc(-n2nc(C3CC3)nc2CCn2cnnn2)cc1,-7.711%
2,Cc1nc(C(C)C)sc1C(=O)N1CCC(C(N)=O)CC1,81.6%
3,COC1COC2(CCN(C(=O)c3ccc4ccccc4c3)CC2)C1 (stereo not drawn),112.4%
4,Cc1nn(C)cc1-c1ccnc(N(C)Cc2noc(C(C)C)n2)n1,1.029%
5,COc1cccc(F)c1CN1CCC(c2nccc(C)n2)C1 (stereo not drawn),140.3%
6,CCN1CCN(C2CCN(C(C(N)=O)c3ccccc3)CC2)C1=O (stereo not drawn),-3.87%
7,COCc1cc(N(C)Cc2c(C)nn(C)c2C)n2nccc2n1,12.12%
8,Cc1noc(C)c1C(=O)N1CC[C@H]2C[C@@H](c3ccncn3)O[C@@H]2C1,-6.202%
9,Cc1ncnc(NCCCN2CCCCC2CO)c1C (stereo not drawn),93.53%
10,C=C(C)COc1cccc(CN(CC)Cc2noc(C)n2)c1,-43.03%
11,CC(=O)N1CCC(NC(C)c2cnn(-c3ccc(F)cc3F)c2C)CC1 (stereo not drawn),-2.797%
12,CC1(C)OCC2(CO1)CN(C(=O)c1cccc3ccccc13)C2,-8.289%
13,COc1ccc(Cl)cc1C(=O)NCCNc1cnccn1,117.3%
14,Cc1cnn(C2CN(CC(=O)NCCc3ccccc3)C2)c1,-5.59%
15,CCN(CC1COc2ccccc2O1)C(=O)C1=NN(C)C(=O)CC1 (stereo not drawn),17.44%
16,CC1CN(C2CCN(Cc3nccn3CC(F)(F)F)CC2)CCO1 (stereo not drawn),-6.653%
17,O=S1(=O)COCCN1CCCOc1ccc(F)cc1,1.2%
18,COc1ccc(CN2CCC3(CC(C(=O)NCC(C)C)=NO3)C2)cc1 (stereo not drawn),91.98%
19,Cc1oc(C(=O)Nc2ccccc2F)cc1S(N)(=O)=O,99.25%
20,O=C(O)C(F)(F)F.O=C(O)C(F)(F)F.c1cnc(N2CCOCC3(CCCN(CC4CCOCC4)C3)C2)nc1 (stereo not drawn),-3.791%
21,O=C(Cc1cn2ccsc2n1)N1CCCC(n2cncn2)C1 (stereo not drawn),-11.33%
22,CCOc1ccc(C(=O)NC2CC2)cc1C,-6.669%
23,Cc1noc(C)c1CN1CCOCC12CCN(c1cnccn1)CC2.O=C(O)C(F)(F)F,82.98%
24,Cc1cc(C)nc(C2CCCN2C(=O)c2coc(C)n2)n1 (stereo not drawn),95.19%
25,COCC(=O)N1CCC(c2nccn2CC2CC2)CC1,-30.12%
26,OCc1ccc(CNc2ccccc2CN2CCC(O)CC2)o1,-5.459%

row,Structure (SMILES),Percent Effect
1,O=C(NCCCN1CCOCC1)c1cc(-c2ccc3c(c2)CCO3)n[nH]1,-1.634%
2,Cc1ncc(-c2ccnc(N3CCCCCC3)n2)c(-c2cccnc2)n1,-6.559%
3,COc1cccc(S(=O)(=O)CCN2CCN(CC(F)F)CC2)c1,1.442%
4,CCCN(CC)C(=O)c1cc(Cn2c(C)nc3ccccc32)[nH]n1,146%
5,CCOC(=O)N1CCN(C(=O)c2ccc3ccn(C)c3c2)CC1,0.8286%
6,Cc1noc(C)c1CSc1nc(=O)ccn1C(C)C,-1.27%
7,COCc1ccc(C(=O)N2CCCN(C(=O)OCC(C)C)CC2)cc1,6.896%
8,Cn1c(C(=O)N2CCc3[nH]cnc3C2C(=O)O)ccc1-c1ccccc1 (stereo not drawn),10.75%
9,CC1CCN(C(=O)CN2CCC(c3n[nH]c(C4CC4)n3)CC2)CC1,-23.79%
10,Cl.c1cc(NCc2ccncc2)nc(C2CCCN2)c1 (stereo not drawn),109.1%
11,COc1cc(N2CCC3(CCN(Cc4nccs4)CC3)C2)ncn1.O=C(O)C(F)(F)F,189%
12,COCCN1CCC(NC(=O)NCC2(c3ccccc3)CC2)C1 (stereo not drawn),-5.464%
13,CCCc1nc(CN2CCCC2Cn2cncn2)cs1 (stereo not drawn),0.1257%
14,CN(Cc1ccccc1)CC(C)(C)NC(=O)c1ccon1,7.047%
15,CC(C)CNC(=O)CN(Cc1ccc(F)cc1)S(C)(=O)=O,96.65%
16,COCc1nc(CN2CC(=O)N(C)c3ccccc3C2=O)no1,-2.193%
17,Cc1nc2c(c(N(C)Cc3ccccc3-n3cccn3)n1)CCNCC2,14.94%
18,O=C(NC1CC1)c1cccc(Oc2ccc3nncn3n2)c1,135.1%
19,CCn1cc(C(=O)NCC(OC)c2cccc(Cl)c2)cn1 (stereo not drawn),4.602%
20,CCN1CCN(c2ccc(F)cc2C(C)NCc2cscn2)CC1 (stereo not drawn),16.44%
21,CCc1nc(N)nc(NCc2cnn3cccnc23)c1C,-10.8%
22,CC(C)NC(=O)[C@@H]1C[C@@H](N)CN1C(=O)CCSCc1ccccc1,-10.01%
23,COc1ccccc1OCCN1CCCC(c2noc(C3CC3)n2)C1 (stereo not drawn),-3.612%
24,Cc1nc(CN2C(=O)C[C@@H]3[C@@H]2CCN3Cc2cnn(C)c2)cs1,96.83%
25,COC1CCCN(C(=O)c2sc(CC(C)C)nc2C)C1 (stereo not drawn),-1.564%

# Source: ChEMBL document CHEMBL3988442, “University of Dundee, Small-Polar-MMV Screening Library” (2021)
